Screening data (PubChem BioAssay)
Only a selection was taken, and hits are over-represented in it overall.
Tg IFNy HTS: T. gondii growth inhibition with IFN-gamma, primary screen, cell-based. Toxoplasma gondii growth in IFN-gamma-treated host cells; stronger effect = lower value. activity change, negative = inhibition, % (test concentration not listed). actives 3.8% (n = 69,000). AID 1259416, 2018; in the data active means activity change below about -70%, passing the limit was not always enough;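 further: host cells are HeLa cells infected with Toxoplasma gondii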
Of the large screens only hits and unclear results are named; the others gave an inactive call; ! = a repeat was not active.

CCc1nc(CN2CCCC(CNC(=O)NC(C)(C)C)C2)c(C)[nH]1 (centres undefined)	none
Cc1cc(C)cc(NC(=O)CN2CCC3(CC2)N=C(c2cccc(Cl)c2)C(=O)N3)c1	none
Cc1cnccc1CN(C)C(=O)c1cccc(NC(=O)C2CCCO2)c1 (centres undefined)	none
CC/C(=C(\c1ccc(O)cc1)c1ccc(OCCN(C)C)cc1)c1ccccc1	Tg IFNy HTS -97.6
COC(=O)CSC(=O)NC(=O)c1ccccc1Oc1ccc(Cl)cc1Cl	Tg IFNy HTS -92
N#Cc1ccc(-c2ccc(C3[C@@H]4CN(C(=O)C5CCCCC5)C[C@H]3N4)cc2)cc1 (some centres undefined)	none
CCC(C(=O)NCc1ccccn1)n1c2ccccc2c2cnn(C)c(=O)c21 (centres undefined)	none
COCC1CN(Cc2ccoc2)Cc2cn(C)nc21 (centres undefined)	none
Cc1cc2c(cc3c(=O)n(CCC#N)nc(C)n32)s1	Tg IFNy HTS -90.5
COc1ccc2[nH]cc(CCNC(=O)c3ccc(N4CCCC4)c(S(=O)(=O)N4CCCC4)c3)c2c1	none
O=C(Nc1ccc2c(c1)CCC2)C1CC(=O)N(CCc2c[nH]c3ccc(Cl)cc23)C1 (centres undefined)	Tg IFNy HTS -111
Cc1cc(NC(=O)Cn2c(C)nc3sc(C)c(C)c3c2=O)n(Cc2ccncc2)n1	none
COc1cc(C)nc(OCCNC(=O)COc2ccc(Cl)cc2C)n1	none
Cc1nc(-c2ccc(Cl)cc2)sc1-c1csc(-c2ccc(Cl)cc2)n1	none
COc1cccc(-n2c(=O)c(C(=O)NCc3cccs3)c(O)c3cccnc32)c1	none
O=C(c1cc2cccnc2n(Cc2ccc(F)cc2)c1=O)N(C1CCCCC1)C1CCCCC1	none
CCOc1ccc(CC(=O)NCCc2csc(-c3ccc(F)cc3)n2)cc1	none
CN(C)CCN1C(=O)CCC12CCCN(C(=O)C1CCOC1)CC2 (centres undefined)	none
Cc1ccc(CCNc2nc(-c3nnc(-c4ccccc4)o3)nc3ccccc23)cc1	none
c1cnc(N2CCc3ncnc(C4CC4)c3CC2)nc1	none
O=C(CN1C(=O)CCc2cc(S(=O)(=O)N3CCCC3)ccc21)Nc1cccc(F)c1	none
CCOC(=O)C1=C(C)NC(C)=C(C(=O)OC)C1c1cccc([N+](=O)[O-])c1 (centres undefined)	none
COCCNC(=O)Cn1ncc2c(N3CCN(c4ccccc4)CC3)ncnc21	none
Cc1nc(-c2ccc(Cl)cc2)sc1-c1ccnc(SCc2ccccc2)n1	none
O=C(NCc1nc(-c2ccccc2)no1)c1cnn(-c2ccc(F)cc2)c1	none
O=C(CCn1nnc2cc(-c3noc(-c4cccc5[nH]ccc45)n3)ccc21)N1CCCC1	none
C1=C(CCNc2nc(-c3nnc(-c4ccccc4)o3)nc3ccccc23)CCCC1	Tg IFNy HTS -99
O=C(c1ccc(Br)cc1)N1CCc2c([nH]c3ccccc23)C1c1ccc(F)cc1 (centres undefined)	Tg IFNy HTS -94
CO[C@@H]1CN(C)C(=O)c2cc(NC(=O)c3ccc(Oc4ccccc4)cc3)ccc2OC[C@H](C)NC[C@H]1C	Tg IFNy HTS -122
COCCN1C(=O)CCC2C1CCN2C(=O)c1ccc2[nH]ccc2c1 (centres undefined)	none
Cc1nn(C)cc1-c1cncn1C(C)c1ccc2c(c1)CCCO2 (centres undefined)	none
Cc1cccc(NC(=O)Cn2c(=O)cc(C(=O)N3CCCC3)c3ccccc32)c1	none
Cc1cccc(C)c1Oc1ncccc1CNC(=O)c1nc[nH]c1C	none
O=C(NC1CCCCCC1)c1nc(N2CCCC2)c2ccccc2n1	none
Nc1nnc(Sc2nc3c(Cl)cc(Cl)cc3s2)s1	Tg IFNy HTS -85
COc1cc2ncn(-c3cc(OCc4ccccc4C(F)(F)F)c(C(N)=O)s3)c2cc1OC	Tg IFNy HTS -88
COc1ccc(C(=O)NCCc2csc(-c3ccc(Cl)cc3)n2)cc1	none
COc1ccc(CNC(=O)c2nc(Nc3ccc(C)cc3)c3ccccc3n2)cc1OC	none
C/C=C/c1ccc(C2[C@@H]3CN(C(=O)NC4CCCCC4)C[C@H]2N3)cc1 (some centres undefined)	none
CC/C(=C(/CC)c1ccc(O)cc1)c1ccc(O)cc1	none
CC(NC(=O)CCn1ccc(=O)[nH]c1=O)C1=CCCCC1 (centres undefined)	none
Cn1cc(CN2CC[C@@H]3[C@H]2CCN3Cc2cccs2)cn1	none
CCS(=O)(=O)N1Cc2nccn2CC(COc2cccnc2)C1 (centres undefined)	none
CC(C)C[C@@H](C=O)NC(=O)[C@H](CC(C)C)NC(=O)[C@H](CC(C)C)NC(=O)OCc1ccccc1	Tg IFNy HTS -81
CN1CCC=C(CN(C(=O)c2ccc(C(F)(F)F)cc2)C2CC2)C1	none
Cc1ccc(-c2cc(-c3ccccc3)nc(-c3ccccc3)c2)cc1	none
O=C(/C=C\n1cnc(-c2cc(C(F)(F)F)cc(C(F)(F)F)c2)n1)NNc1cnccn1	none
c1ccc2c(c1)CCC(N1CCN(Cc3cc4n(n3)CCNC4)CC1)C2 (centres undefined)	none
Cc1cccc(NC(=O)N2CCC(c3nc(C(=O)N4CCCC4)c(C)o3)CC2)c1	none
Cc1ccccc1CN1C[C@@H]2C[C@H](C(=O)Nc3ccccc3)[C@@H](C1)O2	none
CCOc1cc(C(=O)N2CCc3c([nH]c4ccccc34)C2c2ccccc2)cc(OCC)c1OCC (centres undefined)	Tg IFNy HTS -115
COc1cc(NC(=O)c2ccc(Cl)cc2Cl)ccc1-c1cc2ccccc2oc1=O	Tg IFNy HTS -85.0
Cc1ccc(SCCNS(C)(=O)=O)cc1	none
O=C(c1ccc(Br)cc1)N1CCc2c([nH]c3ccccc23)C1c1ccc(Cl)cc1 (centres undefined)	Tg IFNy HTS -95
CSc1cccc(NC(=O)N2CCC3(CC2)Nc2cc(F)ccc2-n2cccc23)c1	none
Cc1nnnn1-c1cccc(NC(=O)CN(C)C2CCS(=O)(=O)C2)c1 (centres undefined)	none
Fc1cccc(CN2CCN(Cc3ccc(-c4ccccc4)nc3)CC2)c1	none
CCOc1ccccc1NC(=O)c1c(O)c2cccnc2[nH]c1=O	none
CCCCOc1ccccc1-c1cc2c(=O)n(Cc3nc(-c4ccc(Cl)cc4)oc3C)ccn2n1	none
Cc1ccc(Sc2cccc3nc(N)nc(N)c23)cc1	Tg IFNy HTS -108
NS(=O)(=O)c1ccc(CCC(=O)NC(Cc2cccs2)c2nccs2)cc1 (centres undefined)	none
OC1(C(F)(F)F)CC(c2ccncc2)=NN1 (centres undefined)	none
Cc1ccc(CN2C[C@@H]3CN(CC4CCOC4)C[C@H]3C2)cc1 (some centres undefined)	none
Cc1c(C(=O)N2CC(C)CC(C)C2)oc2ccc3c(c12)C(=O)CC1(CCCCC1)O3 (centres undefined)	none
COc1ccc(S(=O)(=O)N(C)C[C@@H]2Oc3ccc(NC(=O)Nc4ccc(C(F)(F)F)cc4)cc3C(=O)N([C@H](C)CO)C[C@H]2C)cc1	Tg IFNy HTS -75
COc1ccc(CN2CCc3nc(SCc4nc(-c5ccccc5)oc4C)[nH]c(=O)c3C2)cc1	none
Cc1ccc(CN2CCC3(CC2)c2ncc(-c4ccccc4)n2CCN3C)o1	none
Cn1nc(CN2CCCn3cncc3C2)c2c(Cl)cccc21	none
Cc1ccc(NC(=O)N2CCC(c3nc(C(=O)N4CCCC4)c(C)o3)CC2)cc1	none
COCCN1C(=O)CCc2cc(NC(=O)c3ccc(Cl)cc3)ccc21	none
